This passage reports growth results from PubChem BioAssay (NCI).

The structures appear in SMILES notation. Compounds without any hit were thinned out: in the full panel of roughly 83,000, 20% have a hit.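 How to read the values: 0–100, growth inhibition (40 = 60% inhibited); 0, no net growth; -100 to 0, cell death (-40 = 40% of starting cells died; -100 = all dead).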 Unmarked numbers belong to inactive results. The source made the active and inactive calls. How the source made its calls: active means growth percent below 10; inactive means the rest.

This test concerns IGROV1 ovarian. In words: NCI-60 one-dose screen, 48 h (100 = growth as untreated, 0 = no growth, -100 = all killed). The following applies: 10 µM unless noted.
Take `ClC(Cl)c1nc(-c2cccs2)n2nc(-c3ccccc3)cc2n1`: the growth was 47.2%.
In the case of `O=C(COc1ccc(C2SCC(=O)N2c2ccccc2)cc1)c1ccccc1` (centres undefined), the growth is 96.4%.
Turning to `c1ccc(-c2n(Cc3ccc4ccccc4c3)c3c4ccccc4c4ccccc4c3[n+]2Cc2ccc3ccccc3c2)cc1`, the growth is -74.7% (active).
Take `O=C1[C@@H]2Cc3c([nH]c4ccccc34)[C@H](c3c(Cl)cccc3Cl)N2C(=O)CN1C1CCN(Cc2c(F)cccc2F)CC1`: the growth was 59.5%.
The figure for `NCCN1CCN(c2nc(-c3ccccc3)nc3nc(-c4ccccc4)oc23)CC1` is -71.6% (active).
On to `C/C(=C(/C)C1CC1CCN(C(=O)c1ccccn1)S(=O)(=O)c1ccc(C)cc1)C1CCCCC1` (centres undefined), for which the growth was 103%.
`Cc1nn(-c2ccccc2)cc1/C=N/Nc1nc(Nc2ccccc2)nc(Nc2ccc(S(N)(=O)=O)cc2)n1`: the growth was 13.1%.
Take `Brc1cccc(/C=N/Nc2nc(N/N=C/c3cccc(Br)c3)nc(N3CCOCC3)n2)c1`: the growth was 42.8%.
In the case of `COc1cc(/C=C2\SC(=O)NC2=O)ccc1OCC(=O)Nc1ccc(C(=O)/C=C/c2cc3ccccc3nc2Cl)cc1` it was 92.6%.
Consider `O=c1oc2ccc(-c3ccc(F)cc3F)cc2c(=O)n1-c1ccc(F)c(F)c1`, for which the growth is 15.1%.
In the case of `CC[C@@](C)(NC(=O)C(C)(C)NC(=O)[C@@H](NC(=O)[C@@H]1CCCN1C(=O)C(C)(C)NC(=O)[C@H](CC(C)C)NC(=O)CNC(=O)C(C)(C)NC(=O)[C@@H](NC(=O)C(C)(C)NC(=O)[C@H](CCC(N)=O)NC(=O)[C@H](C)NC(=O)C(C)(C)NC(=O)[C@H](C)NC(=O)C(C)(C)NC(=O)[C@@H]1CCCN1C(=O)C(C)(C)NC(C)=O)C(C)C)C(C)C)C(=O)N[C@@H](CCC(N)=O)C(=O)N[C@@H](CCC(N)=O)C(=O)N[C@H](CO)Cc1ccccc1` it was 42.6% [4.25 µM]; in that of `O=C(/C=C/c1cn(-c2ccccc2)nc1-c1ccc(Cl)cc1)c1cc2ccccc2oc1=O`, 35.4%.
For the compound `CCN1C(=O)N(CC)C2SC(N/N=C/c3ccc(OC)cc3)=NC21` (centres undefined), the growth was 23.2%.
In the case of `O=C(O)c1ccc(-n2cc(CNc3ccc(F)cc3)c(-c3ccc(C(F)(F)F)cc3)n2)cc1` it was 95%; in that of `COc1cc(/C=C/C(=O)c2ccc(NC(=O)COc3cccc4cccnc34)cc2)cc(OC)c1OC`, 69.4%.
The figure for `COc1cc(CNC(=O)Cc2ccccc2[N+](=O)[O-])ccc1OCC(=O)NO` is 108%.
As for `Oc1ccc(CSc2nnc(-c3cnccn3)o2)c2cccnc12`, the growth was 23.4%.
As to `O=C(NCCCNc1cc(-c2cn(-c3ccccc3)nc2-c2cccc(O)c2)ccn1)Nc1ccc(F)cc1`, the growth was 19.2%.
The figure for `COc1ccc(-c2nn(-c3ccccc3)cc2/C=C/C(=O)c2ccc(NC(=O)CCCCCCC(=O)NO)cc2)cc1` is 96.2%; for `O=C1[C@H]2Cc3c([nH]c4ccccc34)[C@@H](c3c(Cl)cccc3Cl)N2C(=O)CN1C1CCN(Cc2ccccc2)CC1` it is 70.3%; for `COc1cccc(/C=C/C(=O)c2ccc(NC(=O)COc3cccc4cccnc34)cc2)c1` it is 100%.
For `CCCC(=O)NC(c1cccnc1)c1cc(Cl)c2cccnc2c1O` (centres undefined), the growth was 28.5%.
Take `C/C(=N/Nc1nc(N/N=C(/C)c2ccc([N+](=O)[O-])cc2)nc(N2CCOCC2)n1)c1ccc([N+](=O)[O-])cc1`: the growth is 93.8%.
In the case of `Oc1ccc(CSc2nnc(-c3cnccn3)n2-c2ccccc2)c2cccnc12` it was 16.3%; in that of `CCOC(=O)C1=C(C)Nc2nc3ccccc3n2C1c1ccccc1` (centres undefined), 91.6%.
In the case of `Oc1ccc(CSc2nnc(-c3ccc(Br)cc3)o2)c2cccnc12` it was 31.6%.
In the case of `CNC(=O)c1cc(N2CCc3cc(NC(=O)Nc4ccc(Cl)c(Cl)c4)ccc32)ccn1` it was 94%.
In the case of `COc1cc2cc(Oc3ccc(NC(=O)Nc4cc(C(F)(F)F)cc(C(F)(F)F)c4)cc3)c(C)nc2cc1OCCN(C)C`, the growth is 104%.
On to `Cc1cc(O)c(=O)cc2c1C[C@H]1CC(C)(C)/C=C/C[C@]3(C)Oc4cc(=O)c(O)cc(C)c4C[C@H]3C[C@H](O)[C@@]1(C)O2`, for which the growth was 6.73% (active).
Consider `COc1ccc(-c2nnc(SCc3ccc(O)c4ncccc34)n2-c2ccccc2)cc1`, for which the growth was 10%.
For the compound `O=C(CCCCCCN1CC(=O)N2[C@@H](c3ccc(Cl)c(F)c3)c3[nH]c4ccccc4c3C[C@H]2C1=O)NO`, the growth is 64.5%.
As for `Oc1ccc(CSc2nnc(-c3ccccc3)n2-c2ccccc2)c2cccnc12`, the growth was 9.4% (active).
The figure for `Cc1ccc(NC(=O)c2ccc(CN3CCN(C)CC3)c(C(F)(F)F)c2)cc1Oc1ccc(-c2[nH]nc3ncnc(N)c23)cc1` is 82.7%; for `CC(c1ccccc1)N1C(=O)/C(=C/c2csc(C#N)n2)SC1=S` (centres undefined) it is 90.9%; for `O=C(COc1ccc(C2SCC(=O)N2c2ccc(F)cc2)cc1)c1ccccc1` (centres undefined) it is 86.2%.
`COc1ccc(-c2nnc(SCc3ccc(O)c4ncccc34)o2)cc1`: the growth is 43%.
The figure for `O=c1[nH]c(CNc2ccc(NCc3c(-c4ccccc4)no[n+]3[O-])cc2)nc2c1cnn2-c1ccccc1` is 73.5%; for `COc1ccc(N)cc1C(=O)Nc1cccc(-c2cc(=O)c3c(OC)c(OC)c(OC)cc3o2)c1` it is 51.3%; for `CCCC(=O)NC(c1cccnc1)c1cc(C(C)=O)c2cccnc2c1O` (centres undefined) it is 36.7%.
